Records with an inconclusive call do not appear. Where a call stands in place of a potency, no number is given. The source holds several records for some structures; these can differ, active in one and inactive in another. Active and inactive are the calls of the source. The call rests on the fitted dose curve; in most records, active means well fitted activation curve with a large enough effect in the signal ratio in the repeat runs (not every such curve was filed as active); inconclusive means weak or mixed curves; inactive means flat fitted curve, though single readings scatter; the % refers to the signal ratio.
Experiment: qHTS assay to identify small molecule agonists of H2AX (AID 1224845)
Details: CHO-K1 phospho-H2AX Ser139 HTRF, 3 h; series mostly up to 154 µM
Excerpt: National Center for Advancing Translational Sciences [NCATS]
NIH Chemical Genomics Center [NCGC]
U.S. Environmental Protection Agency [EPA]
National Institutes of Environmental Health Sciences [NIEHS]
National Toxicology Program [NTP]
U.S. Food and Drug Administration [FDA]
HTRF phospho-H2AX (Ser139) assay (Cisbio Bioassays, US) enables the quantitative detection of the histone variant H2AX when phosphorylated on serine 139. When double-stranded DNA breaks, either by ionizing radiation or endogenous physiological processes, H2AX becomes phosphorylated at Ser139. This phospho-Ser139 serves as a sensitive biomarker for the detection of such breaks, localizing the site of DNA repair. So, HTRF phospho-H2AX Ser139 is a pertinent assay to study genome stability, the cell cycle, DNA repair, and it serves as a biomarker for cancer, and to understand aging. Wild type CHO-K1 cells were used to identify the inducers of Phospho-H2AX Ser 139 from the Tox21 10K compound collections.
Tox21 Assay Protocol Summary:
The CHO-K1 cells suspended in culture medium containing 10% FBS were dispensed at 1000 cells/ 3 ul/well in 1536-well white wall/solid bottom plates (Greiner Bio-One North America, NC) using a Multidrop Combi (Thermo Fisher Scientific Inc., Waltham, MA). After the assay plates were incubated at 37C overnight, 23 nl of compounds at 15 concentrations (from 5-48 columns) or positive control (from 1 to 4 columns) were transferred to the assay plates using a Pintool station (Wako, San Diego, CA) into each well resulting in a final DMSO concentration of 0.76%. After 3hr incubation at 37C, 1 uL/well Supplemented Lysis buffer (diluted 100 fold blocking reagent in lysis buffer) (HTRF Phospho-H2A.X (S139) Assay kit from Cisbio US Inc., Bedford, MA) was added using a Flying Reagent Dispenser (FRD) (Aurora Discovery, CA). After 10sec spin at 1000 rpm in a plate centrifuge, the assay plates were incubated at room temperature for 30 min. Then followed by the addition of 1 uL/well detection buffer (containing a mixture of two antibodies, one labeled with cryptate, Anti pH2AX (S139)-K and another labeled with d2, Anti H2AX-d2) using FRD. After incubation at room temperature for 24 hr, the time resolved fluorescence at excitation 320 nm and emissions at 665 nm and 620 nm was measured using an Envision plate reader (PerkinElmer, Waltham, MA).
Potency means the concentration at half of the fitted maximal effect.

Row | Compound | Potency
1 | O=S(=O)(c1ccc(O)cc1)c1ccc(O)cc1 | inactive
2 | ClCc1cccnc1 | inactive
3 | CCC(C)(CC)c1cc(NC(=O)c2c(OC)cccc2OC)on1 | inactive
4 | O=c1[nH]c2ccccc2c(=O)o1 | inactive
5 | Nc1ccc(Oc2ccc(N)cc2)cc1 | inactive
6 | COCCl | inactive
7 | CCC12COCN1COC2 | inactive
8 | ClCCBr | inactive
9 | CCC[N+](=O)[O-] | 5.56 µM (active) and inactive
10 | CC(C)(C)OOC(=O)c1ccccc1 | inactive
11 | CC(C)(C)OOC(C)(C)C | inactive
12 | CN(C)N=O | inactive
13 | COc1ccc2c3c1O[C@H]1[C@@H](O)C=C[C@H]4[C@@H](C2)N(C)CC[C@@]341 | 99.2 µM (active) and inactive
14 | CC(C#N)CCC#N (stereo not given) | inactive
15 | Cc1cc(Cl)ccc1O | inactive
16 | CN(N=O)c1ccccc1 | inactive
17 | c1ccc(-c2ccccc2)cc1 | inactive
18 | Cc1ccccc1O | inactive
19 | Nc1ccc(Br)cc1 | inactive
20 | O=c1n(Cl)c(=O)n(Cl)c(=O)n1Cl | inactive

Row | Compound | Potency
21 | O=c1ccc(=O)[nH][nH]1 | inactive
22 | C1CN2CCN1CC2 | inactive
23 | CCN(CC)c1ccccc1 | inactive
24 | COP(N)(=O)SC (stereo not given) | inactive
25 | CC(C)C1(C)N=C(c2nc3ccccc3cc2C(=O)O)NC1=O (stereo not given) | inactive
26 | CC1C=[C-]C=C1.[C-]#[O+].[C-]#[O+].[C-]#[O+].[Mn] | inactive
27 | CCOP(OCC)OCC | inactive
28 | c1ccc2c(c1)Oc1ccccc1O2 | inactive
29 | CC(C)OC(=O)Nc1ccccc1 | inactive
30 | COC(=O)c1ccccc1N | inactive
31 | O=S(=O)(c1ccc(Cl)cc1)c1cc(Cl)c(Cl)cc1Cl | inactive
32 | CON(C)C(=O)Nc1ccc(Cl)c(Cl)c1 | inactive
33 | C=C(C)CCl | inactive
34 | c1ccc(OP(Oc2ccccc2)Oc2ccccc2)cc1 | inactive
35 | CC(Oc1ccc(Cl)cc1Cl)C(=O)O (stereo not given) | inactive
36 | CC(C)OC(=O)Nc1cccc(Cl)c1 | inactive
37 | Oc1ccccc1Cl | inactive
38 | O=[N+]([O-])c1ccc([As](=O)(O)O)cc1 | inactive
39 | Clc1ccccc1Cl | inactive
40 | CCN(CC)CCO | inactive

From PubChem BioAssay (Tox21)
